Test [1] concerns the target Aldehyde dehydrogenase, mitochondrial (Homo sapiens) (UniProt P05091). As to the kind of experiment: qHTS for Inhibitors of the Aldehyde Dehydrogenase Family (ALDH2) Primary screen (AID 2061308; further: nearly all actives have a fitted effect of over 55% in size). (In general: In qHTS, concentration-response curves come from the screen itself.)
In test [2] the target is Retinaldehyde dehydrogenase 3 (Homo sapiens) (UniProt P47895). As to the kind of experiment: qHTS for Inhibitors of the Aldehyde Dehydrogenase Family (ALDH1A3) Primary screen (AID 2061315).

Records with an inconclusive call do not appear. A call without a number means that no potency is given here. Activity calls are given as the source filed them. The call rests on the fitted dose curve; in most records, active means well fitted curve in the direction sought with a large enough effect; inconclusive means small, poorly fitted or top-dose-only effect, or another doubt; inactive means no such curve, though single readings can be large; an effect the other way counts as inactive or inconclusive.

Turning to `CC(C)(C)OC(=O)NCC(=O)NNC(=O)c1nc2ccccc2[nH]1`, the Potency entry in test [1] and in test [2] was “inactive” in each case.

For the molecule `Cc1ccc(NS(=O)(=O)c2ccc(F)cc2)cc1C`, the Potency entry in test [1] and in test [2] was “inactive” throughout.

`Cc1cccc(-n2cnc3cc(C(=O)NC4CCCC4)ccc32)c1`: the Potency entry in test [1] and in test [2] was “inactive” in each case.

`O=C1c2ccccc2C(=O)N1c1cccc(O)c1`: the Potency entry in test [1] and in test [2] was “inactive” each time.

As for `COc1cccc(C(=O)Nc2ccc(-c3nc4ccccc4[nH]3)cc2)c1`, the Potency entry in test [1] and in test [2] was “inactive” throughout.

As to `Cc1ccnc(C(=S)N2CCN(c3cccc(C(F)(F)F)c3)CC2)c1`, the Potency entry in test [1] and in test [2] was “inactive” each time.

Regarding `Cn1c2cc(S(C)(=O)=O)sc2c2cnn(Cc3ccccc3F)c(=O)c21`, the Potency result in test [1] and in test [2] was “inactive” each time.

`COc1ccc(C(=O)N(Cc2cccs2)Cc2cccs2)c(O)c1`: the Potency result in test [1] and in test [2] was “inactive” each time.

Turning to `O=S(=O)(c1ccc2c(c1)OCCO2)C1CCN(S(=O)(=O)c2c(F)cccc2F)CC1`, the Potency entry in test [1] and in test [2] was “inactive” throughout.

With `Cc1ccc(OCCn2c(CCNC(=O)c3cccc4cc[nH]c34)nc3ccccc32)cc1`, the Potency result in test [1] and in test [2] was “inactive” in each case.

On to `COc1cccc(NC(=O)C(OC(=O)CNC(=O)c2ccccc2)c2ccccc2)c1` (stereo not drawn), for which the Potency entry in test [1] and in test [2] was “inactive” each time.

`O=C(Nc1ccc([S+](=O)([O-])Nc2nccs2)cc1)c1ncn[nH]1`: the Potency entry in test [1] and in test [2] was “inactive” throughout.

On to `COCCNc1nc(C)nc2c1nc(-c1ccccc1)n2CCN(C)C`, for which the Potency entry in test [1] and in test [2] was “inactive” in each case.

On to `COc1cccc(-c2csc3ncnc(Sc4nnnn4C)c23)c1`, for which the Potency entry in test [1] and in test [2] was “inactive” in each case.

Consider `O=S(=O)(NCCCNS(=O)(=O)c1c(F)cccc1F)c1ccc2c(c1)OCCO2`, for which the Potency entry in test [1] and in test [2] was “inactive” throughout.

For `Cc1ccc(-c2cc(C(=O)N3CC[S+](=O)([O-])CC3)c3ccccc3n2)cc1C`, the Potency entry in test [1] and in test [2] was “inactive” throughout.

Regarding `O=C(O)c1ccc(CSc2nnc(-c3cccc(S(=O)(=O)NC4CCCC4)c3)n2-c2ccc(F)cc2)cc1`, the Potency entry in test [1] and in test [2] was “inactive” in each case.

As for `Cc1cc(N[S+](=O)([O-])c2ccc(NC(=O)Cc3ccc4c(c3)CCCC4)cc2)no1`, the Potency entry in test [1] and in test [2] was “inactive” throughout.

As for `Cc1ccc([S+](=O)([O-])n2cc(-c3ccc(-c4ccccc4)cc3)c3ccccc32)cc1`, the Potency entry in test [1] and in test [2] was “inactive” throughout.

`Cc1cc(C)n2ncc(C(=O)Nc3ccccc3C)c2n1`: the Potency result in test [1] and in test [2] was “inactive” each time.

As to `O=C1CCCC2=C1C(c1cccc(Cl)c1)N=C(Nc1nc3ccccc3o1)N2` (stereo not drawn), the Potency result in test [1] and in test [2] was “inactive” throughout.

On to `Cc1ccnc(NC(=S)N2CC3CN(c4cccc(C(F)(F)F)c4)CC3C2)c1` (stereo not drawn), for which the Potency entry in test [1] and in test [2] was “inactive” each time.

Turning to `O=C1CCc2cc(S(=O)(=O)Nc3ccc4ccccc4c3)ccc2N1`, the Potency result in test [1] and in test [2] was “inactive” in each case.

With `COc1ccc(CNc2ccc(S(=O)(=O)Nc3nccs3)cc2)c(O)c1`, the Potency entry in test [1] and in test [2] was “inactive” throughout.

Take `CN(Cc1ccco1)c1ncnc2ccc(-c3ccc4c(c3)OCCO4)cc12`: the Potency result in test [1] and in test [2] was “inactive” in each case.

As to `CC1CCC2C(C)(C)C(O)CCC2(C)C12Cc1c(O)cc3c(c1O2)CN(C(CCCN=C(N)N)C(=O)O)C3=O` (stereo not drawn), the Potency entry in test [1] and in test [2] was “inactive” each time.

For the molecule `O=C(Cc1ccc(Cl)c(Cl)c1)Nc1ccc([S+](=O)([O-])Nc2ncn[nH]2)cc1`, the Potency entry in test [1] and in test [2] was “inactive” in each case.

On to `c1nc(NCc2ccc3c(c2)OCO3)c2cc(-c3ccoc3)ccc2n1`, for which the Potency result in test [1] and in test [2] was “inactive” in each case.

For `C=C[C@H]1C(O[C@@H]2O[C@H](CO)[C@@H](O)[C@H](O)[C@H]2O)OC=C2C(=O)N3CCc4c([nH]c5ccccc45)[C@H]3C[C@H]21` (stereo partly drawn), the Potency result in test [1] and in test [2] was “inactive” each time.

For `O=C(OCc1ccccc1)N1CCN(C(=O)[C@H](Cc2ccc(O[S+](=O)([O-])c3cccc4cnccc34)cc2)N[S+](=O)([O-])c2cccc3cnccc23)CC1`, the Potency entry in test [1] and in test [2] was “inactive” throughout.

Regarding `Cc1ccnc(NC(=S)Nc2cccc(C(F)(F)F)c2)c1`, the Potency result in test [1] and in test [2] was “inactive” each time.

`N/C(=N\c1nnc(-c2ccncc2)s1)Nc1ccc(Cl)c(Cl)c1`: the Potency entry in test [1] and in test [2] was “inactive” each time.

On to `CN1CCOc2ccc(S(=O)(=O)N3CCN(S(=O)(=O)c4c(F)cccc4F)CC3)cc21`, for which the Potency entry in test [1] and in test [2] was “inactive” throughout.

As for `O=C1NS(=O)(=O)c2cscc21`, the Potency result in test [1] and in test [2] was “inactive” throughout.

(Values after PubChem BioAssay (NCATS).)
